Reference: PubChem BioAssay (Tox21)
Inconclusive results are not listed. The source made the active and inactive calls. Unless noted, calls follow the shape of the full dose curve.

Assays:
[1] = Nuclear factor erythroid 2-related factor 2/antioxidant responsive element (Nrf2/ARE) small molecule agonists: qHTS cell viability counter screen in human keratinocytes (AID 1919968; active = well fitted curve in the direction sought with a large enough effect in the repeat runs; an effect the other way counts as inactive or inconclusive; also: nearly all actives have a fitted effect of over 55% in size)
Summary of the method: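 Measured as CellTiter-Fluor fluorescence, this readout tracks cytotoxicity in the same wells as the ARE-luciferase screen. HaCaT reporter cells (1,500/well) received compounds after a 5 h pre-incubation and were exposed for 23 h.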

[2] = Nuclear factor erythroid 2-related factor 2/antioxidant responsive element (Nrf2/ARE) small molecule agonists: luciferase reporter gene qHTS assay in human keratinocytes (AID 1919969); also: nearly all actives have a fitted effect of over 35% in size
[3] = biological target: Gonadotropin-releasing hormone receptor (Homo sapiens) (UniProt P30968); test: Human gonadotropin-releasing hormone receptor (GnRHR) small molecule agonists, calcium flux assay in GnRHR-HEK293 cells (AID 1920063); also: nearly all actives have a fitted effect of over 35% in size
Summary of the method: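 Fluorescence kinetics (480 nm excitation, 540 nm emission; 3 min, 1 s steps) report calcium mobilisation in human GnRHR-HEK293 cells in agonist mode. Dye incubation: 1 h, 37 C.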

[4] = biological target: KiSS-1 receptor (Homo sapiens) (UniProt Q969F8); test: Human kisspeptin (KISS1R) small molecule agonists, calcium flux assay in KISS1R-HEK293 cells (AID 1920064; active = well fitted curve in the direction sought with a large enough effect in the repeat runs; an effect the other way counts as inactive or inconclusive)
Summary of the method: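 Measures KISS1R agonism through calcium-sensitive dye fluorescence in stably transfected HEK293 cells, read for 3 min after pin-tool compound delivery; 15-point titrations in triplicate.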

[5] = G protein-coupled receptor (GPCR) small molecule agonists, calcium flux assay: HEK293 wild type cell line counter screen (AID 1920065)
Summary of the method: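 Readout: fluorescence at 480 nm excitation/540 nm emission, sampled at 1 s intervals for 3 min. Cells had been cultured 18 h, then dye-loaded 1 h at 37 C before compound or ATP addition.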

[6] = p53 small molecule agonists, cell-based qHTS assay with human liver microsomes: qHTS cell viability counter screen (AID 1963579); also: nearly all actives have a fitted effect of over 45% in size
Summary of the method: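 Viability of p53RE-bla cells is measured as CellTiter-Glo luminescence following a 16 h, 37 C incubation with compound, liver microsomes from human donors and NADPH.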

[7] = p53 small molecule agonists, cell-based qHTS assay with rat liver microsomes: qHTS cell viability counter screen (AID 1963580); also: nearly all actives have a fitted effect of over 45% in size
Summary of the method: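 p53RE-bla HCT-116 cells were exposed 16 h at 37 C to compounds with rat liver microsomes (0.5 mg/mL) and NADPH (0.5 mg/mL). Viability was measured in the same wells as ATP content by CellTiter-Glo luminescence.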

[8] = p53 small molecule agonists, cell-based qHTS assay: qHTS cell viability counter screen (AID 1963581); also: nearly all actives have a fitted effect of over 45% in size
Summary of the method: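 In the same plates used for the p53 bla reporter, HCT-116 cells given compounds for 16 h at 37 C received CellTiter-Glo; luminescence was recorded 30 min later at room temperature.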

[9] = biological target: 5-hydroxytryptamine receptor 2A (Homo sapiens) (UniProt P28223); test: 5-hydroxytryptamine receptor 2A (HTR2A) small molecule antagonists, cell-based qHTS assay (AID 1963586); also: nearly all actives have a fitted effect of over 45% in size
Summary of the method: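 Antagonist-mode intracellular calcium assay: DOI (4 nM) added after 5 min compound pre-incubation at room temperature to dye-loaded HTR2A-CHO cells. Fluorescence followed for 3 min, sampled every second.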

[10] = biological target: 5-hydroxytryptamine receptor 2A (Homo sapiens) (UniProt P28223); test: 5-hydroxytryptamine receptor 2A (HTR2A) small molecule agonists, cell-based qHTS assay (AID 1963587); also: nearly all actives have a fitted effect of over 30% in size
Summary of the method: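 CHO cells stably expressing human HTR2A, plated 18 h, loaded with calcium dye 1 h at 37 C. Agonist mode: compounds added and intracellular calcium fluorescence recorded kinetically for 2 min at 1 sec intervals.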

[11] = biological target: Muscarinic acetylcholine receptor M1 (Homo sapiens) (UniProt P11229); test: Cholinergic receptor muscarinic 1 (CHRM1) small molecule antagonists, cell-based qHTS assay (AID 1963588); also: nearly all actives have a fitted effect of over 40% in size; also: potency is read from the fitted curve at half-maximal effect
Summary of the method: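 CHRM1-CHO calcium-flux assay, antagonist mode. Cells were seeded 18 h, dye-loaded 1 h at 37 C and given compound for 5 min at RT, then acetylcholine was added at 50nM. FDSS fluorescence was read 3 min; 15 concentrations, three runs.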

[12] = biological target: Muscarinic acetylcholine receptor M1 (Homo sapiens) (UniProt P11229); test: Cholinergic receptor muscarinic 1 (CHRM1) small molecule agonists, cell-based qHTS assay (AID 1963589); also: nearly all actives have a fitted effect of over 35% in size
Summary of the method: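 Each compound was tested at 15 concentrations across three independent runs on dye-loaded CHO cells stably expressing human CHRM1, reading intracellular calcium fluorescence kinetically at 1 sec intervals.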

[13] = cAMP Responsive Elements (CRE) small molecule agonists, cell-based qHTS assay (AID 1963590)
Summary of the method: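 Cell line: CRE-bla HEK 293T; medium DMEM/10% dialyzed FBS/0.1 mM NEAA/1 mM pyruvate/25 mM HEPES; 3 h compound exposure; beta-lactamase FRET readout after 2 h substrate loading at RT.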

[14] = cAMP Responsive Elements (CRE) small molecule antagonists, cell-based qHTS assay (AID 1963591; active = well fitted inhibition curve with a large enough effect in the signal ratio in the repeat runs, not every such curve was filed as active; the % refers to the signal ratio)
Summary of the method: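 Inhibition of NKH477-driven (0.25 uM final) CRE-beta-lactamase signal in HEK293T cells, 3 h compound exposure at 37 °C, detected by FRET substrate fluorescence.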

[15] = biological target: Beta-2 adrenergic receptor (Homo sapiens) (UniProt P07550); test: Adrenergic beta2 receptor (ADRB2) small molecule agonists, cell-based qHTS assay (AID 1963593);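 also: CHO cells stably overexpressing human ADRB2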
Summary of the method: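 CHO cells stably over-expressing ADRB2 were plated overnight at 37C, then dosed with compounds plus a stimulation mix containing 100uM IBMX and 25uM Ro-20-1724 for 0.5hr at room temperature. cAMP was measured by HTRF competition, 1hr.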

[16] = biological target: D(2) dopamine receptor (Homo sapiens) (UniProt P14416); test: Dopamine D2 receptor (DRD2) small molecule agonists, cell-based qHTS assay (AID 1963594); also: nearly all actives have a fitted effect of over 35% in size
Summary of the method: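 HEK293 cells stably expressing human DRD2, pre-treated with PDE inhibitor Ro20-1724 (0.1 mM final) and compound 10 min at room temperature, then stimulated with NKH477 (200nM […]) for 30 min. cAMP read by HTRF (665/620 nm).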

[17] = biological target: D(2) dopamine receptor (Homo sapiens) (UniProt P14416); test: Dopamine D2 receptor (DRD2) small molecule antagonists, cell-based qHTS assay (AID 1963595; active = well fitted inhibition curve with a large enough effect in the signal ratio in the repeat runs, with a control signal flat; the % refers to the signal ratio)
Summary of the method: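 DRD2-HEK293; 0.1 mM Ro20-1724; cpd 10 min RT; NKH477 200 nM + quinpirole 12 nM, 30 min RT; HTRF cAMP (cAMP-d2/anti-cAMP cryptate), 665/620 nm ratio after 1 h.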

[18] = biological target: Beta-2 adrenergic receptor (Homo sapiens) (UniProt P07550); test: Adrenergic beta2 receptor (ADRB2) small molecule antagonists, cell-based qHTS assay (AID 1963592); also: series mostly up to about 92 µM; nearly all actives have a fitted effect of over 50% in size
Summary of the method: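 Cells (CHO, stable ADRB2 overexpression) incubated 18-20hr at 37C; compounds added from DMSO; agonist mix (1nM isoproterenol, 100uM IBMX, 25uM Ro-20-1724) added; 0.5hr RT; d2-cAMP and anti-cAMP-cryptate added; 1hr RT; 665/615 nm read.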

Measured: Potency

Chain of Beta-2 adrenergic receptor (Homo sapiens) (P07550 whole entry, looked up): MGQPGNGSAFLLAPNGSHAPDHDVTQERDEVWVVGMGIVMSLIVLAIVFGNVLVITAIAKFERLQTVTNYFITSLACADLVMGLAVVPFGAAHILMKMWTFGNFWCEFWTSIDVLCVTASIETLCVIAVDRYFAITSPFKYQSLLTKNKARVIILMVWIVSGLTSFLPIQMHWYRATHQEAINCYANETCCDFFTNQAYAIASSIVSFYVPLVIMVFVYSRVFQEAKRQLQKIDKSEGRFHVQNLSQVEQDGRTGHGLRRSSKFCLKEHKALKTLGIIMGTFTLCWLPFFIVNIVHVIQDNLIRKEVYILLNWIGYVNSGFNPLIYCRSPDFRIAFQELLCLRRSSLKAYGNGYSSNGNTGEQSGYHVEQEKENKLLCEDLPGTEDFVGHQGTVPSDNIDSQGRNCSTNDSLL
Chain of 5-hydroxytryptamine receptor 2A (Homo sapiens) (P28223 whole entry, looked up): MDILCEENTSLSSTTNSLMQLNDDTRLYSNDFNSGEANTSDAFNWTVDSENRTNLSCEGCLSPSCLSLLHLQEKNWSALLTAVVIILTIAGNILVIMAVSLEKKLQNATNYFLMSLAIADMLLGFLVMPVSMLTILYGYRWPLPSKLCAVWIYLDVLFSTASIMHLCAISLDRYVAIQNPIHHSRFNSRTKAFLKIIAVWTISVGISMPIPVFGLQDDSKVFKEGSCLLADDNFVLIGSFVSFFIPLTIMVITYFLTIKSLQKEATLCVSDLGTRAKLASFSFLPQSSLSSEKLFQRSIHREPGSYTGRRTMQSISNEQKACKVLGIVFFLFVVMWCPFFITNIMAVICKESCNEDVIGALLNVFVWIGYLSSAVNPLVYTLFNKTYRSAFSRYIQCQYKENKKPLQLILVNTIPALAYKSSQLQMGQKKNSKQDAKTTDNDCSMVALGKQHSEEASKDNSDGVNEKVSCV
Chain of Gonadotropin-releasing hormone receptor (Homo sapiens) (P30968 whole entry, looked up): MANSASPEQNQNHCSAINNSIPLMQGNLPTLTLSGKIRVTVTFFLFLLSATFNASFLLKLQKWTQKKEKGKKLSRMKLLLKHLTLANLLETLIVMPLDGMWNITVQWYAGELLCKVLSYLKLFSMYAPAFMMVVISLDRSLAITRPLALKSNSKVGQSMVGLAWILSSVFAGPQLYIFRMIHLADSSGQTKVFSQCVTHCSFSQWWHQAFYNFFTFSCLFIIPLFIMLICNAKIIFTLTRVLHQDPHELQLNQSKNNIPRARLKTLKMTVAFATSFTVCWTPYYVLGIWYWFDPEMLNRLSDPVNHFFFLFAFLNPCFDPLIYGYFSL
Chain of D(2) dopamine receptor (Homo sapiens) (P14416 whole entry, looked up): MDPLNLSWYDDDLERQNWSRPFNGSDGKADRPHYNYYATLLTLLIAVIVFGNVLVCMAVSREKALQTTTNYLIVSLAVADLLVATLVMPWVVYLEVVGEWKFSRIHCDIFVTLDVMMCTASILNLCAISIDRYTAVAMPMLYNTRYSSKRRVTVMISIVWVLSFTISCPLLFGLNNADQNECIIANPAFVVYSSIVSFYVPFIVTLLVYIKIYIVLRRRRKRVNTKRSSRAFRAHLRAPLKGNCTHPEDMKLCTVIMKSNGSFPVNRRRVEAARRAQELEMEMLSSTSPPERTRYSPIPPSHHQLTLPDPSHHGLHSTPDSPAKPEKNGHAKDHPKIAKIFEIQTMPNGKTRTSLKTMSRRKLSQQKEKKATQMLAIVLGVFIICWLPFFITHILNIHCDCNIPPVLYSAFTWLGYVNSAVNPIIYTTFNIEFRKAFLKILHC
Chain of KiSS-1 receptor (Homo sapiens) (Q969F8 whole entry, looked up): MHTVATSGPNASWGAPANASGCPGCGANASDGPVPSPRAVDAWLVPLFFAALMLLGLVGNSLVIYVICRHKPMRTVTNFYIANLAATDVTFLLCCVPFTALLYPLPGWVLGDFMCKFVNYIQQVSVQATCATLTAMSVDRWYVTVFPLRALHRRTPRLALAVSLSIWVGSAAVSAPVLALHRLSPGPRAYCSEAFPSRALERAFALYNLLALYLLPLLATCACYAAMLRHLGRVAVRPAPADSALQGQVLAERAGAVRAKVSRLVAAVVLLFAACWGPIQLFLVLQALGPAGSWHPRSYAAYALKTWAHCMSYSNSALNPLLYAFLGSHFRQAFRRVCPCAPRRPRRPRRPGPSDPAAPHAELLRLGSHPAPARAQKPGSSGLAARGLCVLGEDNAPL
Chain of Muscarinic acetylcholine receptor M1 (Homo sapiens) (P11229 whole entry, looked up): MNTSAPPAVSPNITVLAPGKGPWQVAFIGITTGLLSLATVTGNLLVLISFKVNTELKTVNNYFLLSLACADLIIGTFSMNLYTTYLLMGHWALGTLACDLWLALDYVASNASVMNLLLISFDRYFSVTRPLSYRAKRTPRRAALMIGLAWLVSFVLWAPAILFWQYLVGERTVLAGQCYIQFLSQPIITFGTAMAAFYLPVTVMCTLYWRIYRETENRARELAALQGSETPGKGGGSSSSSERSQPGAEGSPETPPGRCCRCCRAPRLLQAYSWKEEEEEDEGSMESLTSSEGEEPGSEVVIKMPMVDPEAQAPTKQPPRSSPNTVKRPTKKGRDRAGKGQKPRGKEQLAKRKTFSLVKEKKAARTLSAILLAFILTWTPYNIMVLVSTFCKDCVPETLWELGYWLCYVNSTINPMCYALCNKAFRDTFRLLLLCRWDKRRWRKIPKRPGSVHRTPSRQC

O=C(O)/C=C/c1ccc(O)c(O)c1
not listed: [18]
inactive: all other assays above

CCOC(=O)CC(=O)c1ccccc1
not listed: [14]
inactive: all other assays above

Cc1ccc(C(C)OC(=O)C2(C)CCC(C(=O)O)C2(C)C)cc1 (configuration not stated)
not listed: [14] | [15]
inactive: all other assays above

CCC(C)(C)OC
not listed: [14] | [15] | [16]
inactive: all other assays above

COC(=O)CC(=O)C(C)(C)C
not listed: [15] | [16]
inactive: all other assays above

Cc1nnc(SCC2=C(C(=O)O)N3C(=O)[C@@H](NC(=O)Cn4cnnn4)[C@H]3SC2)s1
not listed: [14] | [16]
inactive: all other assays above

COc1ccc(Cc2cnc(N)nc2N)cc1OC
not listed: [14] | [15]
inactive: all other assays above

Cc1ccccc1Br
not listed: [13]
inactive: all other assays above

CC(C)(C)C(O)/C=C/c1ccc2c(c1)OCO2 (configuration not stated)
not listed: [14]
inactive: all other assays above

Cc1ccccc1N=C(N)Nc1ccccc1C
active: [11] 7.35 µM
not listed: [15] | [16]
inactive: all other assays above

COc1cc(Cl)c(OC)cc1N
not listed: [14] | [15] | [18]
inactive: all other assays above

CC(C)COC(=O)CCCCC(=O)OCC(C)C
not listed: [15] | [18]
inactive: all other assays above

CCC(C)(CCC(C)C)C(=O)[O-].CCC(C)(CCC(C)C)C(=O)[O-].[Zn+2] (configuration not stated)
not listed: [15] | [18]
inactive: all other assays above

COC(=O)c1ccc(C(=O)OC)c(C(=O)OC)c1
not listed: [14]
inactive: all other assays above
